# Measurements taken from PubChem BioAssay AID504333 (National Center for Advancing Translational Sciences (NCATS), 2011).
# Hit rate of the full screen: of about 360,000 compounds, about 16,000 (4.4%) were called active. Roughly 9% stayed inconclusive and do not appear here. Calls come from the whole dose curve; as a rule, active = well fitted inhibition curve with a large enough effect; inconclusive = small, poorly fitted or top-dose-only effect; inactive = no such curve, though single readings can be large or run the other way. The list comes from a sample in which actives are over-represented; it also holds similar structures and randomly drawn compounds.
# Target: Bromodomain adjacent to zinc finger domain protein 2B (Homo sapiens) (UniProt Q9UIF8)
# Assay: qHTS Assay for Inhibitors of BAZ2B; note: nearly all actives have a fitted effect of over 60% in size
# Details: AlphaScreen BAZ2B-H3K14Ac peptide displacement; series mostly up to 114 µM; activity change, negative = inhibition: at the top concentration
# Method in brief: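 In this displacement format the biotinylated H3(5-23) peptide acetylated at Lys14 serves as ligand at 50 nM, with BAZ2B at 50 nM in PBS pH 7.4 containing 0.01% Tween-20. Donor and acceptor beads are 10 ug/mL final.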
# % is set by controls: 0 for no effect and ±100 for the full control effect; potency is the fitted concentration of half-maximal effect.
# Sequence of Bromodomain adjacent to zinc finger domain protein 2B (Homo sapiens) (Q9UIF8 whole entry, looked up, the tested form may be a part): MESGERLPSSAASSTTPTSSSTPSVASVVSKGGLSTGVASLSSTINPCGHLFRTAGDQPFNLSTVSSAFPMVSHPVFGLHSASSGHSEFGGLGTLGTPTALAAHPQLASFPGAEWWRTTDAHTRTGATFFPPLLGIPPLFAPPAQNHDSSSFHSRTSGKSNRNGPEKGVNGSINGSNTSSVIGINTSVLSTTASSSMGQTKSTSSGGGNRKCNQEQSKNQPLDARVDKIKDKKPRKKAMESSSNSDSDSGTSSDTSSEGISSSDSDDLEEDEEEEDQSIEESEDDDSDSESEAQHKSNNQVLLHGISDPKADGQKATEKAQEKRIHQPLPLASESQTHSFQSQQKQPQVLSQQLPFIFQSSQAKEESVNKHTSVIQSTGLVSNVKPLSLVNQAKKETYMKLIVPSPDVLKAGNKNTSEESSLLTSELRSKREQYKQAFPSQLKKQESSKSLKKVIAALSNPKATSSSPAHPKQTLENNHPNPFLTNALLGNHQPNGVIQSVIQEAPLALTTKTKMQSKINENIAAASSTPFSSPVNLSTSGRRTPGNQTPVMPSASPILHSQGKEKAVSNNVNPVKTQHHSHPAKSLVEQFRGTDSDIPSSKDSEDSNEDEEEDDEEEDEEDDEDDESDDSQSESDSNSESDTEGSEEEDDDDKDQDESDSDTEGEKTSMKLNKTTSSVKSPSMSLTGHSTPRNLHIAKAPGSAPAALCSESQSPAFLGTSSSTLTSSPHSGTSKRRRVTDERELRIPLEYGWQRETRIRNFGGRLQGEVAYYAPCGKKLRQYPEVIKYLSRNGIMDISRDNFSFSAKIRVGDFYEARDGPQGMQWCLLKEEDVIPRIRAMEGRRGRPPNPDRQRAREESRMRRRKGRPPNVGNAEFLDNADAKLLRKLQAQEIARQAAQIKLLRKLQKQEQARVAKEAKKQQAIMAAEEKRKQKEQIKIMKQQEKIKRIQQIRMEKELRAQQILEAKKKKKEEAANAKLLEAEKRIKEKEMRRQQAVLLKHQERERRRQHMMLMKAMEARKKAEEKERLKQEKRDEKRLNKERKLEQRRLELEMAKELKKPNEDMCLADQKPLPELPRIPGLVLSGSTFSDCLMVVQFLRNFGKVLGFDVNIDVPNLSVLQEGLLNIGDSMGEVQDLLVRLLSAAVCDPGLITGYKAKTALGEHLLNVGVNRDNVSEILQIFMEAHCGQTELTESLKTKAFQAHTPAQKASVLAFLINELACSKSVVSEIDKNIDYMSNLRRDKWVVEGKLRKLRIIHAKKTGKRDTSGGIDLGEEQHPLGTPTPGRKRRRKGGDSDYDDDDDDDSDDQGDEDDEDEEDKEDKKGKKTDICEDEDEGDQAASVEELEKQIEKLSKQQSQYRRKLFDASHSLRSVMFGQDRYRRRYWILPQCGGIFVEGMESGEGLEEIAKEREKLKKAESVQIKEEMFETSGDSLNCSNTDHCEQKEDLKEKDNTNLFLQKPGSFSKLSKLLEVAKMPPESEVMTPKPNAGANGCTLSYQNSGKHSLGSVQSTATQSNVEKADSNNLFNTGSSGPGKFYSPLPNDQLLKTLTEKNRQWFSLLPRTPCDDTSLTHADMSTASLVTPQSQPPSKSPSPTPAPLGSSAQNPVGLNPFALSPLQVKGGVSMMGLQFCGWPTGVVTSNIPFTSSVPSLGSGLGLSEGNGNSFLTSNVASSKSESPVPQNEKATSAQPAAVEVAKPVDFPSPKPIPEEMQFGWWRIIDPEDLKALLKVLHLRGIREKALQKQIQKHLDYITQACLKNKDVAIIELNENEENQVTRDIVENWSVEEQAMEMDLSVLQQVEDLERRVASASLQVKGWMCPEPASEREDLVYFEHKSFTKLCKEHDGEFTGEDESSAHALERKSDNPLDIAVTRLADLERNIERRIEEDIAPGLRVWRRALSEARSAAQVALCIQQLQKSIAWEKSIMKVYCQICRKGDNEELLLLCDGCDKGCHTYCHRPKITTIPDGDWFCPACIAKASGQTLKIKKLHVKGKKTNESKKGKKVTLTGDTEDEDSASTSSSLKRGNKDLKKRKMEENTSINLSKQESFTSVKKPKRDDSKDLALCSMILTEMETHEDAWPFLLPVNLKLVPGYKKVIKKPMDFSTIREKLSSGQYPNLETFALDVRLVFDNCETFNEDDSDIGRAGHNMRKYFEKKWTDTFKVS
Structure (SMILES),"activity change, negative = inhibition",Potency
CCN(CC)CCNc1ncnc2c1cnn2-c1cc(Cl)ccc1C,0.0312% (inactive),
CCOc1ccc(/C=N/NC(=O)CSc2ccccn2)cc1O,-16.7% (inactive),
CN(C)c1ccc(N/C=C/C(=O)C(F)(F)F)cc1,,28.2 µM (active)
COc1ccc(-n2c(SCC(N)=O)nc3c(oc4ccccc43)c2=O)cc1,3.46% (inactive),
O=C(O)c1ccc2c(c1)N(Cc1ccc(F)cc1)C(=O)c1ccccc1S2=O (centres undefined),4.07% (inactive),
CCn1ccnc1CN1CCCC(C(=O)c2ccc3c4c(cccc24)CC3)C1 (centres undefined),,50.1 µM (active)
Cc1cc(C)nc(N/N=C/c2ccc([N+](=O)[O-])o2)n1,-25.2% (inactive),
O=C(NCc1ccc2c(c1)CCN2C(=O)c1ccccc1)c1ccccc1,-10.7% (inactive),
O=C(CC(=O)N/N=C\c1ccc(F)cc1)NCCc1ccccc1,5.67% (inactive),
Cc1ccc(NC(=O)Nc2sc3nc4n(c(=O)c3c2C)CCC(C)CC4)c(Cl)c1 (centres undefined),18.2% (inactive),
O=C(c1cccs1)c1cn(CCOc2ccc(Cl)cc2)c2ccccc12,-10.5% (inactive),
CCOC(=O)N1CCC(NC(=O)c2cnn(-c3cccc(C)c3)c2C2CCN(C(=O)OC(C)(C)C)CC2)CC1,8.59% [at 57.1 µM] (inactive),
O=c1ccnc(Nc2ccc(Cl)cc2)[nH]1,5.51% (inactive),
Cc1oc(-c2ccccc2)nc1Cn1c(SCc2cccc(C(F)(F)F)c2)nc2cccnc21,-3.84% (inactive),
CCS(=O)(=O)C1=NSC2=NC(=O)/C(=C\c3ccc(OS(=O)(=O)c4ccccc4)cc3)C(=N)N21,,56.2 µM (active)
O=C(O)c1ccc(Cn2c(SCc3ccc(F)cc3)nc3ccncc32)cc1,-1.05% (inactive),
Cc1ccccc1CSc1nc2c([nH]c3ccccc32)c(=O)n1C,5.09% (inactive),
CC1=C(c2ccc(C)c(C)c2)S(=O)(=O)NC1=NCc1ccccc1Cl,-20.8% (inactive),
Cc1c(NS(=O)(=O)c2ccc(NC3CCCC3)c([N+](=O)[O-])c2)c(=O)n(-c2ccccc2)n1C,-27.8% (inactive),
O=c1c2ccccc2c(-c2ccc(Br)cc2)nn1Cc1ccccc1,1.98% (inactive),
COc1ccc(NS(=O)(=O)c2cc(NC(=O)/C=C/c3cc(OC)c(OC)c(OC)c3)ccc2N2CCCCC2)cc1,-4.66% (inactive),
O=C(NNS(=O)(=O)c1ccc(F)cc1)c1cnccn1,,79.4 µM (active)

Structure (SMILES),"activity change, negative = inhibition",Potency
Cc1c2cnn(-c3ccccc3)c(=O)c2c(C)n1C(C)C(=O)Nc1ccc(Br)cc1F (centres undefined),-11.3% (inactive),
COCC(C)NS(=O)(=O)c1ccc(N2CCCCS2(=O)=O)cc1 (centres undefined),-12.2% (inactive),
CCN1CCN(C2CCCCC2NS(=O)(=O)c2ccc(Cl)cc2)CC1 (centres undefined),-4.4% [at 57.1 µM] (inactive),
O=S(=O)(Nc1ccc2nc(-c3cccc(Cl)c3)oc2c1)c1ccccc1,-6.28% (inactive),
COc1ccc(CNc2nc(-c3ccccc3)nn2C(=O)c2ccccc2OC)cc1,-2.25% (inactive),
Cc1c(NC(=O)C(C)(C)C)cccc1-c1nc2ccccc2s1,-1.23% (inactive),
Cc1cc(C)nc(N/N=C/c2c(CO)cnc(C)c2O)n1,,79.4 µM (active)
COc1ccccc1-n1c(C)nc2cc(C(=O)NCc3ccc4c(c3)OCO4)ccc21,6.25% (inactive),
Cc1ccccc1C(=O)N1CCN(c2ccc(NC(=O)c3cccs3)cc2)CC1,-32.9% (inactive),
O=C(CCCN1C(=O)/C(=C\c2ccco2)SC1=S)Nc1cccc2ccccc12,,44.7 µM (active)
O=C(CSc1n[nH]c(-c2ccccc2)n1)N1CCCCC1,6.63% (inactive),
Cc1ccc(-c2ccc(CCC(=O)O)n2-c2ccc(C(N)=O)cc2)cc1,-20.2% (inactive),
CCCCOC(=O)/C(C#N)=C/c1ccc(-c2cccc(C(F)(F)F)c2)o1,-15.6% (inactive),
O=C(Cn1cc(SCc2cccc(Cl)c2)c2ccccc21)N1CCCCC1,1.17% (inactive),
CC(NC(=O)c1ccco1)C(=O)Nc1nc(-c2ccccn2)cs1 (centres undefined),,22.4 µM (active)
CN(C)CCCN(C(=O)c1ccc(S(=O)(=O)N2CCCCCC2)cc1)c1nc2ccc(Br)cc2s1,,28.2 µM (active)
Cc1[nH]c2ccccc2c1C(c1ccccc1)c1cccs1 (centres undefined),1.62% (inactive),
CCOC(=O)c1ccc(NC(=O)c2c(NCc3cccc(OC)c3)sc3c2CCC3)cc1,3.03% (inactive),
CCOc1cc(CNCc2ccccn2)ccc1OCC(=O)NC(C)(C)C,,50.1 µM (active)
COc1cc2ccccc2cc1C(=O)Nc1nc(C)c(C(C)=O)s1,6.28% (inactive),
CCN(CC)c1ccc(NC(=O)CN2C(=O)NC3(CCc4ccccc43)C2=O)cc1 (centres undefined),7.07% (inactive),
Cc1nnc(N2CCC(C(=O)Nc3ccc(F)cc3)CC2)c2nn(-c3ccc(Cl)cc3)c(C)c12,-3.82% (inactive),
